Bioassay records as filed in PubChem BioAssay.
A selection: hits, their analogues and other compounds. The true share with any hit is near 4.3%.
BoNT-A LC inh2: inhibitors of Botulinum neurotoxin A light chain protease | inhibition, % at 10 µM | 0.17% of 360,000 active | AID 588499 | multiplex microsphere protease substrate cleavage, flow cytometry
MazEF act: MazEF (E. coli) toxin RNase activation; P0AE70; FAM/BHQ RNA-DNA oligo cleavage fluorescence, 5 h; activation, % at 20 µM; 0.32% of 350,000 active; in the data active = activation above about 50%
Target sequence (P0AE70 whole entry, looked up): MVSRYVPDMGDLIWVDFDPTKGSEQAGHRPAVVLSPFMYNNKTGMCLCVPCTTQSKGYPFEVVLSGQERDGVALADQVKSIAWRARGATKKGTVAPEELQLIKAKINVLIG
Anthrax LF prot: anthrax lethal factor protease inhibition; inhibition, % at 10 µM; multiplex microsphere protease cleavage assay, LF; P15917; 0.12% of 360,000 active
PfHsp40 rescue: restores yeast growth despite PfHsp40 toxicity; S. cerevisiae expressing PfHsp40, growth rescue, ATP luminescence; growth rescue, % at 12.5 µM; 0.68% of 340,000 active; AID 504582; in the data active = growth rescue above about 28%, passing the limit was not always enough; inconclusive = no clear call, values can overlap the other calls;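 note: yeast W303a lacking pdr1 and pdr3 grown in galactose medium; growth measured after three days at 30 °C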
BoNT F protease: blocks Botulinum neurotoxin F light chain protease | Multiplex microsphere protease cleavage assay, flow cytometry | inhibition, % at 10 µM | 0.22% of 360,000 active; in the data active = inhibition above about 35%, passing the limit was not always enough; inconclusive = no clear call, values can overlap the other calls
Bead autofluor: counter-screen for toxin protease inhibitors: compound fluorescence | compound autofluorescence counterscreen, microsphere flow cytometry; hits give high values | fluorescence intensity (concentration not given with the values) | 3.1% of 360,000 active | AID 624483; in the data active = fluorescence intensity above about 16000; inconclusive = no clear call, values can overlap the other calls
Each line names hits and unclear results; the compound was inactive in the other large screens. Cut-off read from the data, not from the text of the source, unless noted: active = inhibition above about 30%; inconclusive = no clear call, values can overlap the other calls; inactive = below that.

C=CCn1c(SCC(=O)C(C)(C)C)nnc1-c1cccs1	Bead autofluor 23404
CC(=O)N1CCN(C(=O)C(Cc2ccccc2)NC(=O)c2ccccc2)CC1 (stereo unspecified)	none
CCNC(=S)Nc1cc(-c2ccc(Cl)cc2)[nH]n1	PfHsp40 rescue 122
COc1cccc(NC(=O)c2oc3ccccc3c2NC(=O)C2CC2)c1	BoNT-A LC inh2 inconclusive, Bead autofluor 24287
COc1ccc(CC(N)c2csc(NC(=O)c3cc(C(C)(C)C)nn3Cc3ccccc3)n2)cc1 (stereo unspecified)	none (no result: MazEF act, PfHsp40 rescue)
O=C(Oc1nsnc1N1CCOCC1)c1ccccc1	none
COc1cccc(C(=O)N(CN2CCCC2=O)c2cc(C)on2)c1	BoNT-A LC inh2 inconclusive, Bead autofluor 22265
Nc1c(C(=O)Nc2ccccc2)sc2nc3c(c(-c4ccco4)c12)CCC3	MazEF act 87
CC1CN(C(=O)Nc2ccc3c(c2)OCO3)CC(C)O1 (stereo unspecified)	Bead autofluor 20354
COc1ccc(-c2nnc3ccc(SCC(=O)NCC4CCCO4)nn23)cc1 (stereo unspecified)	Bead autofluor 25334
CC1C(c2ccccc2)N(C)C(c2ccccc2)CC1(O)c1ccccc1 (stereo unspecified)	Bead autofluor 17483
Cc1ccc(S(=O)(=O)NN)c(C)c1N1CCCC1=O	MazEF act 165
Cc1ccc(-n2c(SCC(=O)Nc3ccc(C(=O)O)cc3)nnc2-c2ccncc2)cc1	none
CCCCCC(=O)Nc1ccc(N2CCN(CC)CC2)c(Cl)c1	Bead autofluor 23051
OC(c1ccccn1)C(O)c1ccccn1 (stereo unspecified)	none
CCOC1=C(C#N)CC2(CC1)c1ccccc1-c1ccccc12	none
Cc1cccc(N2C(=O)C(O)=C(C(=O)c3cccs3)C2c2ccc(F)cc2)n1 (stereo unspecified)	none
COc1cc(NC(=O)C2CCCCC2)c(OC)cc1NC(=O)CCC(=O)NCc1ccco1	Bead autofluor 22591
O=C(Nc1ccncc1)Nc1ccc(F)cc1F	Bead autofluor 23331
CC(C)(C)SCCNC(=O)CN(c1ccc(F)c(Cl)c1)S(C)(=O)=O	Bead autofluor 23547
Cc1cc(-c2ccc(Cl)cc2)n2nc(N)nc2n1	none
OC(CN1CCOCC1)Cn1c2c(c3ccccc31)CCCC2 (stereo unspecified)	none
Cc1cc(C(=O)Nc2nnc(C3CCCCC3)s2)no1	none
COc1ccc(CC/C(=N\O)C2(O)CCCCC2)cc1	Bead autofluor 24221
COc1ccc2c(c1)C1=NN(/C(C)=C\C(C)=O)C(c3ccccc3)C1CC2 (stereo unspecified)	Bead autofluor 21972
O=C(CC1C(=O)NCCN1Cc1ccccc1C(F)(F)F)NC1CCCCC1 (stereo unspecified)	none
COc1ccc(Cn2c(=O)[nH]c3cc(C(=O)NCCCOC(C)C)ccc3c2=O)cc1	Bead autofluor inconclusive
CN(C)CCN1C(=O)C(O)=C(C(=O)c2cc3ccccc3o2)C1c1cccc(Br)c1 (stereo unspecified)	BoNT-A LC inh2 inconclusive, Bead autofluor 22182
Cc1ccc2[nH]c(=O)c(-c3nc4ccccn4c3NCc3ccco3)cc2c1	Bead autofluor 16211
CCN(CC(=O)N1CCC(C(N)=O)CC1)S(=O)(=O)c1ccc(Cl)cc1	none
Cc1nc([N+](=O)[O-])c(Sc2nc3ccccc3[nH]2)n1Cc1ccccc1	none
CCc1c(C)sc(NC(=O)c2ccco2)c1C(=O)N1CCCCC1	Bead autofluor 22698
Cc1sc2nc(SCC(=O)NCCOCCO)n(C)c(=O)c2c1C	Bead autofluor 21931
C/C(=N\NC(=O)c1cccc(S(=O)(=O)N2CCOCC2)c1)c1cc2ccccc2o1	none
O=c1c2cc(F)ccc2sn1-c1ccc(F)cc1	PfHsp40 rescue 76.4
COC(=O)Nc1nnc(-c2ccncc2)s1	Bead autofluor 22886
CCN1CCN(c2ccc(NC(=O)c3ccco3)cc2)CC1	none
Cc1ccc(CNC(=O)c2ccc(S(=O)(=O)N3CCCCC3)cc2)cc1	none
O=C(O)c1ccc(NS(=O)(=O)c2ccc(Cl)c(C(=O)Nc3ccccc3[N+](=O)[O-])c2)cc1	none (no result: BoNT-A LC inh2, Anthrax LF prot, BoNT F protease, Bead autofluor)
CC(=O)NCCc1nc2ccccc2n1Cc1ccccc1	none
CCN1CC2CCCC3(C1)C(=O)NC1(CCCCC1)N=C23 (stereo unspecified)	Bead autofluor 21486
CCOC(=O)C1CCCN(C(=O)/C(=C/c2ccco2)NC(=O)c2ccccc2)C1 (stereo unspecified)	Anthrax LF prot 31
Cn1cnnc1SCC(=O)NCCC(c1ccccc1)c1ccccc1	none
CC(=O)NC1(C(F)(F)F)N=C2SCCN2C1=O (stereo unspecified)	BoNT-A LC inh2 inconclusive, Bead autofluor 22076
COc1cc(C(=O)N2CC(C)OC(C)C2)c([N+](=O)[O-])cc1OC (stereo unspecified)	Bead autofluor 18981
CCOC(=O)Cn1nnc(-c2ccccc2)n1	BoNT F protease inconclusive
COc1ccccc1-c1cnc(C(O)c2ccc(F)cc2C)[nH]1 (stereo unspecified)	none (no result: MazEF act, PfHsp40 rescue)
CC1CCCC(NC(=O)CSc2nnc(-c3cccnc3)n2N)C1C (stereo unspecified)	Bead autofluor 18627
COc1ccccc1CC(=O)NNC(=O)c1ccc(C(C)(C)C)cc1	none
COc1ccccc1NC(=O)C(C)N1C(=O)c2ccccc2C1=O (stereo unspecified)	none (no result: BoNT-A LC inh2, Anthrax LF prot, BoNT F protease, Bead autofluor)
Cc1c(CC(=O)O)c(=O)oc2c(C)c(OCc3ccc(F)cc3F)ccc12	none
CCOC(=O)c1nc(-c2ccccc2)sc1C(C)=O	BoNT-A LC inh2 inconclusive, BoNT F protease inconclusive
O=C(NCCc1ccccc1)c1cccnc1	none
CS(=O)(=O)NCc1ccc(C(=O)NCCOc2ccccc2)cc1	Bead autofluor 17640
Cc1csc(=O)n1CC(=O)Nc1nc2ccccc2s1	none
COc1ccc(C(=O)NC(=S)N2CC(C)OC(C)C2)cc1 (stereo unspecified)	none
O=C(NC1CCCCC1)n1c(=O)oc2ccccc21	Bead autofluor 23174
O=C(c1ccccc1Br)N1CCN(c2ncccn2)CC1	none
